Hits are enriched below; roughly 4.2% of the tested compounds scored in any of these assays.
ClpP mod: qHTS Assay for Activators of ClpP | purified B. subtilis ClpP, FRET peptide cleavage, 20 min | ATP-dependent Clp protease proteolytic subunit (Bacillus subtilis (strain 168)), P80244 | AID 651965, 2013 | 340,000 compounds, 1.9% hits | Potency, µM (series often up to 57.5 µM), inactives show at the highest dose activity change, negative = active; active = well fitted falling curve with a large enough effect; inconclusive = small, poorly fitted or top-dose-only effect; inactive = no such curve, though single readings can be large or run the other way; note: potency is the fitted concentration of half-maximal effect; the source files actives as falling curves though it sought activators and does not explain the sign; nearly all actives have a fitted effect of over 65% in size
Target sequence (P80244 whole entry, looked up): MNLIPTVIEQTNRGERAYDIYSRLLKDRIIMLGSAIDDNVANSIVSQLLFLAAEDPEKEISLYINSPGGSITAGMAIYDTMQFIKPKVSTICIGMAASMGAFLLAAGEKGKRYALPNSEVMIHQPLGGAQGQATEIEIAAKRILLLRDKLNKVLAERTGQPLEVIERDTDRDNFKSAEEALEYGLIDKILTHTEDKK
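ClpP 10 microg/mL final, pH 8 Tris/KCl buffer with BSA, glycerol, Tween-20; compound pinned in; FRET-FV substrate; RT 20 min; Ex320/Em430; ΔFRET vs ADEP 5.8 microM, DMSO, no enzyme.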
uPA surface inh: qHTS for Inhibitors of Cell Surface uPA Generation; cell surface uPA generation assay, qHTS; Potency, µM (series often up to 38.3 µM), without a hit: top-dose activity change, negative = inhibition, actives largely listed as inhibitors; 330,000 compounds, 0.31% hits; AID 540303, 2011; active = well fitted inhibition curve with a large enough effect; inconclusive = small, poorly fitted or top-dose-only effect; inactive = no such curve, though single readings can be large or run the other way; tested in mouse RAW 264.7 cells; note: potency is the fitted concentration of half-maximal effect; % is set by controls: 0 for no effect and ±100 for the full control effect; nearly all actives have a fitted effect of over 55% in size
TCR act: Activators of T cell receptors: qHTS campaign; primary human leukocytes, anti-CD3, IL-2 HTRF, 48 h; Potency, µM (top dose mostly 9.22 µM), for the others: at the highest dose activation of IL-2 secretion, most hits filed as activators; 330,000 tested, under 10 active; note: % of control where 0% means no effect
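Activity was scored as IL-2 release from primary human leukocytes given only a TCR signal (a-CD3 beads) plus compound for 48 hr. Detection used a two-antibody HTRF format read at 665nm.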
Sfp inh: qHTS Assay for Inhibitors of Bacillus subtilis Sfp phosphopantetheinyl transferase (PPTase). 4'-phosphopantetheinyl transferase ffp (Bacillus subtilis), Q9F4F7. Biochemical Sfp PPTase activity, qHTS. Potency, µM, for inactives: largest response in the series, negative = inhibition, most hits filed as inhibitors. 310,000 compounds, 3.5% hits. AID 1490, 2009;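 note: the enzyme is Sfp with the accession as filed and its product quenches rhodamine fluorescence; potency is the fitted concentration of half-maximal effect; 0% = enzyme reaction without inhibitor and -100% = no enzyme wells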
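With Hepes-Na pH 7.6 buffer containing 10 mM MgCl2, Sfp (15 nM) modified BHQ-2-YbbR (12.5 uM) using rhodamine-CoA (5 uM). Two reads 30 minutes apart at 525/598 nm yielded each well's rate.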
Numbers without * were called inactive; ? = inconclusive; . = no result shown; ! = not active in a repeat; [ ] = another dose, or the depositor's remark. Unless noted, calls come from the whole dose curve; as a rule, active = well fitted curve in the direction sought with a large enough effect; inconclusive = small, poorly fitted or top-dose-only effect, or another doubt; inactive = no such curve, though single readings can be large; an effect the other way counts as inactive or inconclusive.

SMILES	ClpP mod	uPA surface inh	TCR act	Sfp inh
S=C(NCc1ccccc1)Nc1cccc2cnccc12	.	-8.7%	-2.8%	56.2µM*
COCCOC(=O)c1c(C)oc2ccc(OCc3ccccc3)cc12	.	4.7%	1.7%[46.1 µM]	6.3%
O=C(O)c1cccc(Nc2ccc3nonc3c2[N+](=O)[O-])c1	1.4%	14.8%	1.5%	23.0%
COc1ccc2nc(NC(=O)c3c(C)noc3C)sc2c1	-2.8%	?	-2.7%	.
O=C(c1cc(-c2ccc(Br)cc2)n[nH]1)N1CCN(S(=O)(=O)c2ccc(Br)s2)CC1	0.4%	.	.	.
O=C1CC(C(=O)Nc2ccc(Cl)cc2[N+](=O)[O-])C2(CCCCC2)O1 (configuration not stated)	28.2µM*	0.8%	3.2%[46.1 µM]	7.3%
Cc1onc(-c2ccccc2)c1C(=O)Nc1nnc(-c2ccncc2)s1	31.6µM*	.	-5.4%	11.2%
NC(N)=NC(=O)Cc1c(Cl)cccc1Cl	0.6%	-9.9%	-2.2%	89.1µM*!
Cc1cc(Br)ccc1N=C1NC(=O)CS1	.	6.7%	7.0%	39.8µM*
C/C(CC(=O)Nc1cc(Cl)ccc1Cl)=N\NC(N)=S	-0.2%	-8.2%	-13.1%	35.5µM*
Cc1ccc(OCC(=O)Nc2cc(C(C)(C)C)on2)cc1C	0.8%	5.3%	1.6%	44.7µM*
O=C1C(O)=C(O)C(=O)C(O)=C1O	.	.	.	28.2µM*
COc1cccc2sc(Nc3nc(-c4ccncc4)cs3)nc12	.	9.4%	4.3%	0.5%
O=C1c2sc3nc4ccccc4n3c2C(=O)N1c1ccccc1Cl	-2.1%	-0.3%	-37.9%	39.8µM*
CC(C)Cn1c(=O)c2ccccc2n2c(SCC(=O)N3c4ccccc4CC3C)nnc12 (configuration not stated)	?	26.2%	-14.7%[46.1 µM]	5.5%
CCOC(=O)c1cc2c(=O)n3ccccc3nc2n(Cc2ccco2)c1=NC(=O)c1cccc(C)c1	4.2%	.	.	.
O=c1c2cc(Cl)ccc2[nH]c(=S)n1Cc1cccs1	-9.5%	-9.4%	-1.5%[46.1 µM]	10.7%
CCOC(=O)c1cc2c(=O)n3ccccc3nc2n(Cc2ccccc2Cl)c1=N	.	.	.	-1.7%
Cc1ccc(-c2ccc(/C=C/C(=O)c3ccccc3)o2)cc1	3.2%	-0.1%	3.7%[46.1 µM]	11.2µM*
Cc1ccc2c(c1)C(=O)C(=O)N2Cc1ccc(Br)cc1	5.3%	4.47µM*	-2.6%	.
COc1ccc(-c2cc(=O)c3cc(OC)ccc3o2)cc1	3.8%	1.41µM*	-42.2%	?
Cc1ccc(C(=O)NCCn2c(N)c(C#N)c3nc4ccccc4nc32)cc1	22.4µM*	10.4%	-0.7%	4.2%
COc1cccc(N2CC(C(=O)Nc3nnc(SCC(=O)NCc4ccco4)s3)CC2=O)c1 (configuration not stated)	-3.1%	-1.5%	2.2%	50.1µM*
COc1cccc(-c2ccc3ncnc(N4CCNCC4)c3c2)c1	.	.	.	-0.6%
CC1Cc2nc(SCC(=O)N3CCN(c4ccccc4)CC3)n(CCc3ccccc3)c(=O)c2S1 (configuration not stated)	-1.9%	?	5.9%	44.7µM*
SMILES	ClpP mod	uPA surface inh	TCR act	Sfp inh
Cc1ccc(CNc2ncnc3c2c(-c2ccccc2)cn3-c2ccccc2)cc1	28.2µM*	.	.	.
Cc1noc(C)c1COC(=O)CCCc1c[nH]c2ccccc12	-9.4%	0.9%	1.1%	50.1µM*
C[C@H]1Cc2c(COc3ccccc3)nc3c(c2CO1)CN(C(=O)c1ccco1)CC3	.	.	.	7.0%
Cc1cc(C(=O)N/N=C/c2ccc(O)c(O)c2O)c(C)n1-c1ccccc1	0.9%	-14.7%	2.3%	8.91µM*
Cc1ccc(C2CC(c3ccccc3)=NN2C(=S)Nc2ccccc2)o1 (configuration not stated)	1.1%	-9.3%	2.7%	44.7µM*
Nc1nc(-c2c[nH]c3ccccc23)cs1	-10.6%	-3.7%	-26.5%	22.4µM*
COc1ccc2nc(NC(=O)c3ccccc3F)sc2c1	4.2%	10µM*	-4.3%	4.5%
COc1ccccc1CCNS(=O)(=O)c1ccc(N2CCCCS2(=O)=O)cc1	-0.3%	.	.	.
COc1ccc(OC)c2c1C(=O)c1ccccc1C2=O	2.8%	-8.7%	2.9%	39.8µM*
CC(NC(=O)/C=C/c1ccco1)c1nc2ccccc2n1Cc1cccc(Cl)c1 (configuration not stated)	-2.5%	-8.6%	3.9%[46.1 µM]	28.2µM*
Cc1ccc(S(=O)(=O)N(CC(=O)N/N=C/c2cccc(C)c2)c2cccc3cccnc23)cc1	25.1µM*	-5.0%	-4.3%	-4.1%
COC(=O)c1cc(OC)c(OC)cc1NC(=O)CCCCCN1C(=O)CCC1=O	28.2µM*	-5.5%	2.8%	7.6%
Oc1ccc(N2CCN(Cc3cc4c(cc3Br)OCCO4)CC2)cc1	.	-5.1%	-6.7%	50.1µM*
CCCCOC(=O)Nc1nnc(-c2ccccc2OC)s1	?	1.5%	-2.6%	6.4%
CC(=O)NC(=O)Nc1sc(=S)n(C)c1C	-0.4%	-5.4%	-1.1%	-8.2%
CCOc1ccc(S(=O)(=O)N2CCC(C(=O)NC3CC3)CC2)cc1Cl	.	1.1%	-0.8%	17.1%
CCCCOC(=O)c1ccc(NC(=O)COC(=O)CSc2nc(C)cc(C)n2)cc1	-0.2%	8.1%	5.9%[46.1 µM]	-9.3%
O=[N+]([O-])c1ccc(C=CC=Cc2ccccc2)cc1	1.1%	.	.	.
Cc1ccc(N2CC(NC(=O)C3CCCCC3)CC2=O)cc1C (configuration not stated)	1.5%	.	.	.
CCN(CC)c1ccc(/C=N\NC(N)=O)cc1	25.1µM*	-14.9%	0.5%[46.1 µM]	-7.6%
O=C(c1ccc([N+](=O)[O-])cc1)N1CCN(Cc2ccccc2[N+](=O)[O-])CC1	.	1.2%	4.4%	50.1µM*
CCC(C(=O)N1CCN(c2cc(Cl)ccc2C)CC1)n1nc(C)c2sc3ccccc3c2c1=O (configuration not stated)	-1.1%	.	.	.
CCn1c2ccc(F)cc2c2nnc(SCCN3CCCCC3)nc21	-3.9%	-5.8%	-2.7%	1.6%
Cc1cccc(N2CCN(C(=O)CCS(=O)(=O)c3ccc4c(c3)CC(=O)N4C)CC2C)c1 (configuration not stated)	-0.2%	.	.	.
CC(C)Cc1nc2ccccc2[nH]1	0.5%	-12.2%	6.2%	9.5%
CCN(c1ccccc1)S(=O)(=O)c1c(C)nc2scc(C)n2c1=O	-11.2%	.	.	.
CC1CCCCC1NCC(=O)Nc1ccccc1-c1ccccc1 (configuration not stated)	1.1%	2.6%	9.4%[46.1 µM]	79.4µM*
Clc1ccc(CSc2nnc(-c3cccnc3)n2Cc2ccco2)c(Cl)c1	-0.9%	-1.3%	.	35.5µM*
O=C(O)c1ccc(/C=N/n2cc(-c3ccccc3)[nH]c2=S)cc1	1.6%	7.2%	10.7%	17.8µM*

Source: PubChem (National Center for Advancing Translational Sciences (NCATS))
